Data taken from PubChem BioAssay AID1209 (Sanford-Burnham Center for Chemical Genomics, 2008).
Screen size: about 190,000 compounds; about 810 (0.43%) were called active. The sample as a whole holds a higher share of actives than the screen did. A number with no mark means an inactive call. Rule as the data show it: active = inhibition above about 50%; inactive = the rest.

biological target: Mannose-6-phosphate isomerase (Homo sapiens) (UniProt P34949); assay: MPI enzyme activity inhibition – biochemical, fluorescence intensity, coupled assay, primary screen (AID 1209); conditions: purified PMI enzyme, at 20 µM, active compounds read high;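 also: plate controls were DMSO vehicle for no effect and wells lacking substrate for full effect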
Sequence (P34949 whole entry, looked up): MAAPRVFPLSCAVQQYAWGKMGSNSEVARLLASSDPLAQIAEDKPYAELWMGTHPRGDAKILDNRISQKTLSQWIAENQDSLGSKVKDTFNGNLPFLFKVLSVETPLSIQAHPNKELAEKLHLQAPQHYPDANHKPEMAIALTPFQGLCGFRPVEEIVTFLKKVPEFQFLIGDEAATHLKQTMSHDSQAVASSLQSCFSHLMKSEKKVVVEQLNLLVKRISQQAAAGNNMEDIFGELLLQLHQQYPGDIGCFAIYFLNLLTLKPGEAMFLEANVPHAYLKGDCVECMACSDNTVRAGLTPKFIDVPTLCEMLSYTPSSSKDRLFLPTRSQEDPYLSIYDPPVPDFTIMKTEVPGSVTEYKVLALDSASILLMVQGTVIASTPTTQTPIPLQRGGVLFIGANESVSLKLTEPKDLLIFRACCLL

SMILES | inhibition
CCOC(=O)c1c(-c2cccs2)csc1NC(C)=O | 7.1%
CC(C)(C)C1CCc2c(C(=O)NNC(=O)CCCC(=O)O)csc2C1 (centres undefined) | -6.1%
Cc1ccc(Nc2cc(-n3nc(C)cc3C)ncn2)c(C)c1 | -0.1%
Cc1ccccc1Cn1c(=O)sc2ccccc2c1=O | 6%
COc1ccc(OC)c(N=c2ssnc2Cl)c1 | 88.1% (active)
CC(C)=C1SC(N2CCN(c3ccc(Cl)cc3)CC2)=NC1=O | 0.9%
O=C(c1ccco1)N1CCn2c1nc1ccccc12 | -7.1%
CC(C)(C)c1cc(=O)n(-c2ccccc2)[nH]1 | 64.7% (active)
CCC[n+]1c(C)sc2c3c(ccc21)CCCC3 | 22.9%
NCCc1ccc(O)c(O)c1 | 64.5% (active)
CCOc1cc(CNC)ccc1OCC(=O)NC(C)(C)C | -7.3%
Cc1cc(NC(=O)CCc2ccc(S(=O)(=O)N3CCOCC3)cc2)n(-c2ccccc2)n1 | -7%
COc1cc(C(=O)O/N=C2\C=CC(=O)C=C2C)cc(OC)c1OC | 46.4%
COc1ccc(C(=O)NCC(=O)OCC(=O)N2CC(C)CC(C)C2)cc1 (centres undefined) | 8.6%
COc1ccc(Nc2nc(C)cc(=O)[nH]2)cc1 | 5.6%
Cc1cc(C)c2[nH]c(=O)c(CN(CC3CCCO3)C(=S)Nc3ccccc3)cc2c1 (centres undefined) | 28.3%
Cc1ccc(C)c(N(CC(=O)N/N=C/c2ccc(-c3ccc([N+](=O)[O-])cc3)o2)S(=O)(=O)c2ccccc2)c1 | 10.6%
CN(Cc1ccno1)Cc1cn(C)nc1-c1ccc(Oc2ccccc2)cc1 | 26.3%
Cc1nnc(SCC(=O)Nc2ccc3c(c2)OCCO3)n1N | 11.3%
Cc1ccc(NC(=S)Nc2ccc3nc(-c4ccccn4)c(-c4ccccn4)nc3c2)cc1C | 76.2% (active)
O=[N+]([O-])c1cccc(N=Cc2sc3ccccc3c2O)c1 | 13.3%
CCOC(=O)N1CCN(c2nc(C)cc(C(F)(F)F)n2)CC1 | 15.5%
Cc1c(C(=O)NN)sc(-c2ccccc2)c1C#N | -23.8%
O=C(/C=C/Sc1ccccc1)c1ccc(Cl)cc1 | -10%
O=c1[nH]c2ccc(Cl)cc2c(-c2ccccc2)c1SC(=S)N1CCCCC1 | 0.2%

SMILES | inhibition
CCN(CC)C(=O)C1=C(C)NC(=S)NC1c1cccs1 (centres undefined) | -9%
O=S(=O)(NC1=NCCC1)c1cccc(NC(=S)NCCc2ccccc2)c1 | 2.3%
O=C(NCc1ccccc1)NCC12CC3CC(CC(C3)C1)C2 | 1.8%
O=C(Nc1ccc(N2CCOCC2)c2nonc12)C1CCCC1 | 53.4% (active)
COc1ccc(C(=O)C[N+]2(C)CCOCC2)cc1 | 81.3% (active)
Cc1cc(C)cc(Nc2cc(=O)n(C3CCCCC3)c(=O)[nH]2)c1 | 12.2%
COC(=O)c1cc(=O)nc2sc(-c3ccc(F)cc3)nn12 | 72.4% (active)
CC(=O)Nc1ccc(N/C(C)=C/C(=O)c2cccnc2)cc1 | -7.3%
COc1ccc(OC)c(S(=O)(=O)Nc2cccc(C(C)=O)c2)c1 | 4.2%
C=CCOc1c(Cl)cc(CNc2ccc3[nH]c(=O)[nH]c3c2)cc1OC | 26.3%
CCOc1ccccc1N1C(=O)CC(Sc2n[nH]c(-c3ccccc3)n2)C1=O (centres undefined) | 36%
Oc1c(CN2CCCCC2)cc(COCc2ccccc2)c2cccnc12 | 46.6%
COC(=O)c1ccccc1NC(=O)c1sc(=S)n(C)c1N | -14.8%
COc1ccc(C)cc1NC(=O)C(Sc1nnc2ccccn12)c1ccccc1 (centres undefined) | -1%
O=C(CCS(=O)(=O)c1ccc(Cl)cc1)OCC(=O)N1CCCCC1 | 9.3%
COc1cccc(NC(=O)C2CC(=O)N=C(N)S2)c1 (centres undefined) | 15.2%
COc1ccc(CC(=O)O)cc1O | 2.3%
S=C(c1ccc(-c2ccccc2Cl)o1)N1CCOCC1 | 70.8% (active)
CSCC[C@H](NC(=O)c1cc([N+](=O)[O-])ccc1Cl)c1nc2ccccc2[nH]1 | 16.7%
Cc1ccc(-c2nn(CC(=O)NCc3ccccn3)c(=O)c3ccccc23)cc1S(=O)(=O)N(C)C | -28.3%
CCC(=O)OCCNc1cc(SCCC(=O)OC)c2nonc2c1[N+](=O)[O-] | 79.5% (active)
Nc1nncn1C(=O)CCCN1C(=O)c2ccccc2C1=O | 5.4%
Fc1ccc(-n2[nH]nnc2=S)cc1N1CCCC1 | -13.3%
COc1cc([N+](=O)[O-])ccc1NC(=O)/C=C/C(=O)O | -26.7%
